Screens from PubChem BioAssay.
GALR2 ag – GALR2 receptor agonists, primary screen, cell-based; GALR2-expressing cells, agonist activation read-out; activation, % (no concentration beside the values); 0.48% of 140,000 active; in the data active means activation above about 5%, passing the limit was not always enough;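 further: 0% = vehicle buffer wells and 100% = reference agonist at full effect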
S1P4 agonist – S1P4 receptor agonists, primary screen, cell-based; activation, % at 4.98 µM; Sphingosine 1-phosphate receptor 4 (Homo sapiens), O95977; AID 1509, 2009; S1P4-expressing cell line, agonist reporter assay; 0.35% of 220,000 active; in the data active means activation above about 11%;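 further: 0% = DMSO vehicle and 100% = reference agonist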
Target sequence (O95977 whole entry, looked up): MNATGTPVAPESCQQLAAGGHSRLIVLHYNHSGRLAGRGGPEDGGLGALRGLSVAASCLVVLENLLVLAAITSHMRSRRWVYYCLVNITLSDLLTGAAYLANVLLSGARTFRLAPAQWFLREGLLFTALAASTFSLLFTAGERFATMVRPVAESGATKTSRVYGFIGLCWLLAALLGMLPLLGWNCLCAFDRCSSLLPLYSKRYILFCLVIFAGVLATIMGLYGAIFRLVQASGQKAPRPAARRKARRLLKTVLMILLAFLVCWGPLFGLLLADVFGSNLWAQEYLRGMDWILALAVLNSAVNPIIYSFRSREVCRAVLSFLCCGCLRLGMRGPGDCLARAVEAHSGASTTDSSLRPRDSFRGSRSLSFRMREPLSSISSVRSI
GALR2 blocker – GALR2 antagonists in receptor-expressing cells, primary screen; Galanin receptor type 2 (Homo sapiens), O43603; antagonist mode; inhibition, % at 4 µM; 0.39% of 140,000 active; AID 828, 2007; in the data active means inhibition above about 27%;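 further: cells stimulated with galanin 1-16 at roughly its EC80; 0% = agonist challenge control and 100% = basal control without agonist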
S1P4 antagonist – S1P4 receptor antagonists, primary screen, cell-based | Sphingosine 1-phosphate receptor 4 (Homo sapiens), O95977 | S1P4-expressing cells, antagonist mode, reporter read-out | AID 1510, 2009 | inhibition, % at 4.98 µM | 0.26% of 220,000 active; in the data active means inhibition above about 29%;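 further: 0% = wells stimulated with agonist and 100% = vehicle wells without agonist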
S1P3 antag – S1P3 receptor antagonists, primary screen, cell-based; AID 485, 2006; inhibition, % at 4.98 µM; CHO S1P3 NFAT-BLA reporter, FRET fluorescence, antagonist mode; 0.27% of 170,000 active;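 active means inhibition above the plate cutoff, the mean inhibition of test wells on that plate plus 3 SD, cut at about 28% in these data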;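 further: cells challenged with S1P at its EC80 of 0.8 µM; blue over green emission ratio from cleaved BLA substrate after 4 h stimulation; 0% = S1P-stimulated wells and 100% = unstimulated DMSO-only wells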
* = called active by the depositor; . = no result given. Hits are enriched below; roughly 1.3% of the tested compounds scored in any of these assays.

SMILES | GALR2 ag | S1P4 agonist | GALR2 blocker | S1P4 antagonist | S1P3 antag
CSc1nc(SCCO)c2sc3nc(-c4ccco4)c4c(c3c2n1)CC(C)(C)OC4 | 6.3* | 3 | 8 | 3 | .
CC(Oc1ccc(Cl)cc1Cl)C(=O)NCCCN1CCOCC1 (stereo not drawn) | -2 | 3 | -10 | -20 | 99*
CCOC(=O)c1cc2c(=O)n3ccccc3nc2n(CCOC)c1=NC(=O)C(C)(C)C | 8.7* | 6 | -18 | -7 | .
O=C(NCc1nc2ccccc2[nH]1)C1=C[C@H](c2ccc3c(c2)OCO3)C[C@H](OCCCCO)O1 | . | -3 | . | 4 | -18
CC(NC(=O)c1ccc(N(C)C)cc1)C1CC2CCC1C2 (stereo not drawn) | -3 | 1 | 6 | 34* | .
Cc1cc(O)c(C2=Nc3ccccc3SC(c3ccc(Cl)cc3)C2)c(=O)o1 (stereo not drawn) | -1 | 1 | -4 | -11 | 2
COCCN=C1Sc2nc3ccc(C)cc3cc2CN1Cc1cccs1 | . | -1 | . | -14 | 3
COc1ccc(N(CC(=O)Nc2ccc(OC)c(Cl)c2)S(=O)(=O)c2c(C)noc2C)cc1 | -2 | -2 | 10 | 4 | -54
COC(=O)C1=CN(CCCN2CCCC2=O)C=C(C(=O)OC)C1c1ccccc1C(F)(F)F | 20* | 10 | -4 | -15 | -32
Cn1c(-c2c(N)n(C3CCCC3)c3nc4ccccc4nc23)nc2ccccc21 | 0 | 1 | 21 | 4 | 75*
CC(C)(C)OC(=O)N1CCC(CNC(=O)c2ccc(F)cc2)CC1 | . | 1 | . | -4 | 5
C=CCNc1oc(/C=C/c2ccccc2)nc1C#N | 12* | 3 | 2 | -4 | .
CCSc1ccc(-c2nn(-c3ccccc3)cc2/C=C(/C#N)C(=O)NC)cc1 | 26* | 4 | 9 | -29 | 13
C=CCn1c(N)c(C(=O)Nc2ccccc2)c2nc3ccccc3nc21 | 8.1* | 4 | -9 | 8 | .
O=S(=O)(c1cccs1)N1CCN(CC(O)COC2CCCc3ccccc32)CC1 (stereo not drawn) | -3 | -2 | 4 | 3 | 100*
Cc1ccc(Cn2nnnc2CN2CCC(O)(c3cccnc3)CC2)cc1 | . | -1 | . | -7 | -11
S=C(Nc1ccc(Cl)cc1)c1nc2ccccc2s1 | -3 | 2 | -6 | 1 | .
C=CCn1c(SCC(=O)Nc2ncc(Cc3ccc(C)c(Cl)c3)s2)nnc1-c1ccncc1 | -2 | 0 | 8 | 1 | -5
Cc1ccc(C(CCNC(C)c2cccs2)c2ccco2)cc1 (stereo not drawn) | . | 1 | . | 10 | 2
CCc1ccc(C2=NN(c3ccc(S(N)(=O)=O)cc3)C(c3ccc(F)cc3)C2)cc1 (stereo not drawn) | 39* | 6 | -18 | -3 | .
Cc1[nH]c(=S)c(C#N)c(C)c1CCC#N | . | -1 | . | -4 | 8
CCOCCn1c(SCCCc2ccccc2)nc2c1c(=O)[nH]c(=O)n2C | 1 | 2 | -21 | -10 | .
CCC(C)n1c(NC(=O)c2ccccc2)c(C#N)c2nc3ccccc3nc21 (stereo not drawn) | 34* | 1 | 2 | 7 | .
CCCCc1ccc(NC(=O)COc2ccc(C(=O)Nc3ccccc3C)cc2)cc1 | 5.8* | 0 | 10 | -3 | 3
COc1ccc(N=Nc2nc(-c3ccccc3)c(-c3ccccc3)[nH]2)cc1 | -2 | 1 | 4 | -13 | 6
SMILES | GALR2 ag | S1P4 agonist | GALR2 blocker | S1P4 antagonist | S1P3 antag
O=C(COC(=O)c1ccccc1C(=O)c1ccccc1)NCCc1ccccc1 | 7.0* | -2 | -2 | -7 | -9
CCCOc1nc2c(c(=O)n(C)c(=O)n2C)n1CCC | 7.8* | -1 | -1 | -20 | .
COc1ccc(OC)c(C2C(C(C)=O)=C(O)C(=O)N2CCC(=O)O)c1 (stereo not drawn) | -2 | -3 | 5 | -20 | 104*
CCOC(=O)C1=C(N)OC(CCl)=C(C#N)C1c1ccsc1 (stereo not drawn) | -1 | -1 | -7 | -7 | -3
O=S1(=O)C=C(Sc2nnc(-c3ccccc3)o2)c2ccccc21 | -3 | -1 | 88* | 14 | 14
COc1ccccc1CCN=C(N)NS(=O)(=O)c1ccccc1 | . | 0 | . | -5 | 0
CC1CCC(NC(=O)C2CC(=O)N(c3ccc4c(c3)OCCO4)C2)CC1 (stereo not drawn) | . | 1 | . | -17 | -3
CCCSc1cc(NCCOC(=O)CCC)c([N+](=O)[O-])c2nonc12 | -1 | 1 | -12 | -10 | 0
N#CCSc1nnc(N)s1 | -3 | 1 | -2 | -20 | -8
Cc1cc(NC(=O)CCC(=O)N(CC(=O)NC2CCCC2)Cc2ccc3c(c2)OCO3)no1 | . | 0 | . | -17 | -7
CCOc1ccc(S(=O)(=O)N2CCN(S(=O)(=O)c3ccc(OCC)cc3)C(C)C2)cc1 (stereo not drawn) | -2 | -1 | 5 | -2 | 71*
CCCNC(=O)C1CCN(c2cc(-c3ccccc3)nc3ncnn23)CC1 | . | 0 | . | -21 | -6
COc1cc(C2C3=C(Nc4ncnn42)c2ccccc2CC3)cc(OC)c1OC (stereo not drawn) | 5.0* | -1 | 35* | 24 | -38
COc1cc(/C=c2\sc3n(c2=O)CCCN=3)ccc1O | -2 | -2 | 2 | -6 | .
Cc1ccc(S(=O)(=O)Oc2ccc(C3C4=C(CCCC4=O)N(CCC(=O)O)C4=C3C(=O)CCC4)cc2Cl)cc1 | 6.6* | 2 | 9 | -22 | -3
NC(N)=NC1=NC(=O)C(Cc2ccccc2Cl)S1 (stereo not drawn) | . | 0 | . | -4 | -5
CC1CCC2(CC1)NC(=O)N(CC(=O)N1CCN(S(=O)(=O)c3ccccc3)CC1)C2=O (stereo not drawn) | . | -1 | . | -18 | -1
COC(=O)C1CCN(C(=O)COc2cc3sc(C)nc3c3sccc23)CC1 | -1 | 1 | -7 | 12 | 55*
CCCCCSc1nc2c(c(=O)[nH]c(=O)n2C)n1CCc1ccccc1 | . | . | . | . | 102*
COc1ccc(C2C=C(c3cccs3)Nc3nc(CCCO)nn32)cc1 (stereo not drawn) | -2 | 0 | 30* | 9 | 30
Cn1cc([N+](=O)[O-])c(C(=O)Nc2cc(Oc3cccnc3)cc([N+](=O)[O-])c2)n1 | 8 | -5 | -4 | 31* | .
O=C(NC(=S)Nc1ccc(S(=O)(=O)Nc2nccs2)cc1)C1CC1 | . | 0 | . | -9 | 3
COCCn1c(C)cc(/C=C2/NC(=O)N(Cc3ccc(C)cc3)C2=O)c1C | . | 0 | . | -18 | -8
CC(=O)Nc1ccc(S(=O)(=O)NCC(=O)OCC(=O)NC(=O)c2cccn2C)cc1 | . | 0 | . | 6 | 8
Cc1ccc(S(=O)(=O)Nc2c(C)[nH]c(=O)[nH]c2=O)cc1C | 5.9* | -1 | 6 | -16 | 1
CN1CCCN(S(=O)(=O)c2ccc(Cl)c(Cl)c2)CC1 | . | -2 | . | -19 | -5
CNc1nc(OC)nc(N2CCOCC2)n1 | 0 | 3 | -5 | -6 | 66*
